Experimental data from PMC7862700, “An all-to-all approach to the identification of sequence-specific readers for epigenetic DNA modifications on cytosine”.

Experiments:
Experiment in all cases: DAPPL (digital affinity profiling via proximity ligation, sequencing); 10 mM Tris-HCl pH 7.5, 50 mM NaCl, 1 mM DTT, 4% glycerol, room temperature, 30 min; GST-TFs on glutathione beads, 16-mer random dsDNA library, 0.1% formaldehyde crosslink after washing; high values mean tight binding
[1] = molecular target: T1, FEV (Homo sapiens, UniProt Q99581 1-238); details: protein: recombinant; tags: N-terminal GST; dsDNA, one strand shown
T1 sequence: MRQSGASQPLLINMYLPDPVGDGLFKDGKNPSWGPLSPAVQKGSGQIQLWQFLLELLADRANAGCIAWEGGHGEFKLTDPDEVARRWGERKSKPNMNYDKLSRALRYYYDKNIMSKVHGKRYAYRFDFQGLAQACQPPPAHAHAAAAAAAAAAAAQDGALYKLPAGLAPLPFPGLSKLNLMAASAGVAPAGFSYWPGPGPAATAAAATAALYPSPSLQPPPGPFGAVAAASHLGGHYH
Outline: (§1)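 Pools of DNA-barcoded human transcription factors, expressed in yeast as GST fusions on glutathione beads and combined with a tag-only sample, were incubated with 200 nmole of a 16-mer random double-stranded DNA library. Incubation took 30 min at room temperature in Tris/NaCl/DTT/glycerol buffer and was followed by washing, 0.1% formaldehyde crosslinking, proximity ligation (BsaI/T4 ligase, 1 h, 37 °C), PCR amplification and sequencing on an Illumina NextSeq500. Binding signal is the ratio of a hexamer's read frequency for a factor to its frequency for the tag-only sample.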

[2] = molecular target: ETV5 (Homo sapiens, UniProt P41161 1-510); details: protein: recombinant; tags: N-terminal GST; dsDNA, one strand shown
Sequence of ETV5 (P41161 whole entry): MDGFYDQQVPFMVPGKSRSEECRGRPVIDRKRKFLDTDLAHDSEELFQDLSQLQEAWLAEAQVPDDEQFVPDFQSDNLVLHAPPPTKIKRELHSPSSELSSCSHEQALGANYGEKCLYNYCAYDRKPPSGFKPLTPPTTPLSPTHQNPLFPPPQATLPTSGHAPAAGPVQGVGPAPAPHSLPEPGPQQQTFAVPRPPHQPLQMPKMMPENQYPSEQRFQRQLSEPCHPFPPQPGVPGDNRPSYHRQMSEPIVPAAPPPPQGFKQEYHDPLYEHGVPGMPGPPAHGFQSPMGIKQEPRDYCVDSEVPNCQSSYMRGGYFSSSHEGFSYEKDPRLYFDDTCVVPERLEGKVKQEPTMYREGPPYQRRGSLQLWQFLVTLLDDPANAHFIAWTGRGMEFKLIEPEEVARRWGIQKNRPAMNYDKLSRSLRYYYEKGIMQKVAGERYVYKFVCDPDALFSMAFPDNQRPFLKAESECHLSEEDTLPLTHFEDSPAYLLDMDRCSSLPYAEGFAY
Outline: as §1

[3] = molecular target: HSF1 (Homo sapiens, UniProt Q00613 1-529); details: protein: recombinant; tags: N-terminal GST; chain copies: 3; dsDNA, one strand shown
Sequence of HSF1 (Q00613 whole entry): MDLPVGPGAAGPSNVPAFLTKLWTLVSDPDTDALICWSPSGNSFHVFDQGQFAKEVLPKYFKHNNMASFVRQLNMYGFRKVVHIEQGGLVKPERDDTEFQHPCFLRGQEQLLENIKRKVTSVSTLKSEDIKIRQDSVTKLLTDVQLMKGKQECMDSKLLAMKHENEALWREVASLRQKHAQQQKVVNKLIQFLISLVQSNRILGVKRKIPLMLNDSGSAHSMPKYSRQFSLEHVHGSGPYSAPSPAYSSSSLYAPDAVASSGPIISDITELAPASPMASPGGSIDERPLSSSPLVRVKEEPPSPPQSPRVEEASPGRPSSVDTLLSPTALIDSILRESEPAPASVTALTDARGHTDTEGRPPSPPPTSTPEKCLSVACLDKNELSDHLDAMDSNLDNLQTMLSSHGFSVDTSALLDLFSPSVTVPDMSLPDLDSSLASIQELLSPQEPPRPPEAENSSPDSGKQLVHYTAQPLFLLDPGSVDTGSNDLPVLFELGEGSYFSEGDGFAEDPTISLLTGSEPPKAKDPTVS
Outline: as §1

[4] = molecular target: T2, SPIC (Homo sapiens, UniProt Q8N5J4 1-248); details: protein: recombinant; tags: N-terminal GST; dsDNA, one strand shown
T2 sequence: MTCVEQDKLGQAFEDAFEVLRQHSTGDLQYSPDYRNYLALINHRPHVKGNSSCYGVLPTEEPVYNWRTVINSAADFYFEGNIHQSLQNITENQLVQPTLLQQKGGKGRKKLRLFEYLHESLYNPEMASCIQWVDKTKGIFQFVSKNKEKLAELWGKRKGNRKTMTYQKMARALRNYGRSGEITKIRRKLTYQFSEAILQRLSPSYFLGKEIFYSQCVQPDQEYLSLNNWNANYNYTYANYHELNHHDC
Outline: as §1

[5] = molecular target: ELF4 (Homo sapiens, UniProt Q99607 1-663); details: protein: recombinant; tags: N-terminal GST; dsDNA, one strand shown
Sequence of ELF4 (Q99607 whole entry): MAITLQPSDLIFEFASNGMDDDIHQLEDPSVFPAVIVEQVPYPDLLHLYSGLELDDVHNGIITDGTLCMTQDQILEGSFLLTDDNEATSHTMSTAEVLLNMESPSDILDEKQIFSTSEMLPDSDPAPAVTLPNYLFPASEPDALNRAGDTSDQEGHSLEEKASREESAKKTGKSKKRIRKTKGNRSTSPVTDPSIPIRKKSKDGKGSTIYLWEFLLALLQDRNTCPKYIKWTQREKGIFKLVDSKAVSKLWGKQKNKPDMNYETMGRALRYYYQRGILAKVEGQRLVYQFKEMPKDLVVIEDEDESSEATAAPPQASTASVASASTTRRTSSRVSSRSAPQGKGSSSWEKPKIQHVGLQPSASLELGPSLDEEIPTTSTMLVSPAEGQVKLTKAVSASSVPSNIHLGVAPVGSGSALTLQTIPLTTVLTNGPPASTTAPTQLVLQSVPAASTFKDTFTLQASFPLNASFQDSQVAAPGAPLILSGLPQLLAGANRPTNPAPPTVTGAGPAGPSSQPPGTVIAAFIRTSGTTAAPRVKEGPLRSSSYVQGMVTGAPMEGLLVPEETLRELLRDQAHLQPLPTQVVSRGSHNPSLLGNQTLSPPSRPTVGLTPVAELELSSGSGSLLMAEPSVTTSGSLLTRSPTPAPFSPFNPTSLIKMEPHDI
Outline: as §1

[6] = molecular target: T3, ELK4 (Homo sapiens, UniProt P28324-2 1-405); details: protein: recombinant; tags: N-terminal GST; dsDNA, one strand shown
T3 sequence: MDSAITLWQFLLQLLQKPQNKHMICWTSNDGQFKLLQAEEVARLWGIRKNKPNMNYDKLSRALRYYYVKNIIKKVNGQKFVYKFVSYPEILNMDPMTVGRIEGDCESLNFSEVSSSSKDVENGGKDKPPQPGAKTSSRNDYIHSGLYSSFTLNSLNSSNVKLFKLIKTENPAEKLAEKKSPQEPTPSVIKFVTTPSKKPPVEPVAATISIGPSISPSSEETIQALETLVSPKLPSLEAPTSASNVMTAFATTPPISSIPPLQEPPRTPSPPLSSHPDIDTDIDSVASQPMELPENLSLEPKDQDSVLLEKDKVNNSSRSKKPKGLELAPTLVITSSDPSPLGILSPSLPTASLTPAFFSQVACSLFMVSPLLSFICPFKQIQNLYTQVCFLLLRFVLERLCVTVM
Outline: as §1

[7] = molecular target: T4, ETV2 (Homo sapiens, UniProt O00321 1-342); details: protein: recombinant; tags: N-terminal GST; dsDNA, one strand shown
T4 sequence: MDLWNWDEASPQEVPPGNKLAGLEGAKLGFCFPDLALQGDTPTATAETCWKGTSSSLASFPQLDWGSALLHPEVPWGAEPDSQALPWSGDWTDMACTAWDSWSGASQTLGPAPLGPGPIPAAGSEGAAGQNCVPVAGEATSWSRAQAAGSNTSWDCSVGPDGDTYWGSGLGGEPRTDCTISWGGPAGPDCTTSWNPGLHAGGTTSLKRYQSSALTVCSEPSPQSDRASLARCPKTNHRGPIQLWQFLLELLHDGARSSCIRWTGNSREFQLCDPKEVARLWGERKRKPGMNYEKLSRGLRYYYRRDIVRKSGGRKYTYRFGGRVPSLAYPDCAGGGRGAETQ
Outline: as §1

[8] = molecular target: T5, ELF3 (Homo sapiens, UniProt P78545 1-371); details: protein: recombinant; tags: N-terminal GST; dsDNA, one strand shown
T5 sequence: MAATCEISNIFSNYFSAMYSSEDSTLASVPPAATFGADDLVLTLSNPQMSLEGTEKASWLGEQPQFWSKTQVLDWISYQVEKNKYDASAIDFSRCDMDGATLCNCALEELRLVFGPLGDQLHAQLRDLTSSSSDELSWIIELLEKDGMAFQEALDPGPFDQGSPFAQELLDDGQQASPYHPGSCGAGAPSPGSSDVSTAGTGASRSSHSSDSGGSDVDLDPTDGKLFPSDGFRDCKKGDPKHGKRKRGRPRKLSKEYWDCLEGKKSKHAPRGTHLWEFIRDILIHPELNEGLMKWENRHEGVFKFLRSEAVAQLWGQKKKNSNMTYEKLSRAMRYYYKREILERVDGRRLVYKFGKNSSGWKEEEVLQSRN
Outline: as §1

[9] = molecular target: CRX (Homo sapiens, UniProt O43186 1-299); details: protein: recombinant; tags: N-terminal GST; dsDNA, one strand shown
Sequence of CRX (O43186 whole entry): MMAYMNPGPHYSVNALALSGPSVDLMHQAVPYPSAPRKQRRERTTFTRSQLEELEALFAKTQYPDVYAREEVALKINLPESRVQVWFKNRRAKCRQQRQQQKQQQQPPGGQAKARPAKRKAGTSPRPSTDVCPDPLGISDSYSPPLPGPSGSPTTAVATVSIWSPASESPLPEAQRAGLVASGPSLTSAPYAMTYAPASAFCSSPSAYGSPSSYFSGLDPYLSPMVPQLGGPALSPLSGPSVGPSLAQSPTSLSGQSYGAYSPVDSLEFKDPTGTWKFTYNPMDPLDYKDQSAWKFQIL
Outline: as §1

[10] = molecular target: ETV1 (Homo sapiens, UniProt P50549 1-477); details: protein: recombinant; tags: N-terminal GST; dsDNA, one strand shown
Sequence of ETV1 (P50549 whole entry): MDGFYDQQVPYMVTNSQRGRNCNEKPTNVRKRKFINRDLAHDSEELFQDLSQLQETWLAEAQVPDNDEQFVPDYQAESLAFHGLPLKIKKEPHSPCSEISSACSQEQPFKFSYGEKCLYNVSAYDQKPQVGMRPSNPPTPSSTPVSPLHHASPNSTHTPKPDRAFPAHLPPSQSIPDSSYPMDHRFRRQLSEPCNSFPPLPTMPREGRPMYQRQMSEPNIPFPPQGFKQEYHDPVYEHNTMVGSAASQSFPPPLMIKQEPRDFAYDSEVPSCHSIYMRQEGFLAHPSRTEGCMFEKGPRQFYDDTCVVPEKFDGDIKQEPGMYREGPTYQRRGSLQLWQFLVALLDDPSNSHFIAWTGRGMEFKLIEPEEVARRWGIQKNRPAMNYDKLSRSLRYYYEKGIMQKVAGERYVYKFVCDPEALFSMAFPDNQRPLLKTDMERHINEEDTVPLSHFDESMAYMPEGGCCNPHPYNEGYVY
Outline: as §1

[11] = molecular target: T6, ERF (Homo sapiens, UniProt P50548 1-548); details: protein: recombinant; tags: N-terminal GST; dsDNA, one strand shown
T6 sequence: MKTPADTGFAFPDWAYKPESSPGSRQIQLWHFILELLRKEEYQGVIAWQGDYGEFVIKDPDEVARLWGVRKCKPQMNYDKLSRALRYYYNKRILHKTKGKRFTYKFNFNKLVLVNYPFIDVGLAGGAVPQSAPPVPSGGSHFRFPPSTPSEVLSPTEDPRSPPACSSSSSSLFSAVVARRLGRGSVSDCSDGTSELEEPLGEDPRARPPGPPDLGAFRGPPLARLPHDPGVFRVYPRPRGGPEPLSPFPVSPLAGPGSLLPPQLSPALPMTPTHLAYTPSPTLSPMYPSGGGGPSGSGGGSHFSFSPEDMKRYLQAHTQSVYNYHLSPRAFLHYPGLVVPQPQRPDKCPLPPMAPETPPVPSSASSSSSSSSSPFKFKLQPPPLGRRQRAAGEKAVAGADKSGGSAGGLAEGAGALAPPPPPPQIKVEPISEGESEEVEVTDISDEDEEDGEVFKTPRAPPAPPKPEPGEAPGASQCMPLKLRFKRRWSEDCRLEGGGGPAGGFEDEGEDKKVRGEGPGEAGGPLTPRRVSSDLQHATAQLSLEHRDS
Outline: as §1

[12] = molecular target: T7, ETV3L (Homo sapiens, UniProt Q6ZN32 1-361); details: protein: recombinant; tags: N-terminal GST; dsDNA, one strand shown
T7 sequence: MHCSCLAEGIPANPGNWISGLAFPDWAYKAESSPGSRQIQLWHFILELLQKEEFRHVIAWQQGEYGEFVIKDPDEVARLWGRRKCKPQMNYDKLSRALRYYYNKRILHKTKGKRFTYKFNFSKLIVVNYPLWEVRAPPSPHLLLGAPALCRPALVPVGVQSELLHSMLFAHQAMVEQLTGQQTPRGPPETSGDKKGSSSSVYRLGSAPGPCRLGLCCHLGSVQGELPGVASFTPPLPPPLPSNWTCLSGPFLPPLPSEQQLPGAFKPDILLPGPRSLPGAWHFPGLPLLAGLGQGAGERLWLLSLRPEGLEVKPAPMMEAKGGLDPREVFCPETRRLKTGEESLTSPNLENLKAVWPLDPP
Outline: as §1

[13] = molecular target: T8, ETS2 (Homo sapiens, UniProt P15036 1-469); details: protein: recombinant; tags: N-terminal GST; dsDNA, one strand shown
T8 sequence: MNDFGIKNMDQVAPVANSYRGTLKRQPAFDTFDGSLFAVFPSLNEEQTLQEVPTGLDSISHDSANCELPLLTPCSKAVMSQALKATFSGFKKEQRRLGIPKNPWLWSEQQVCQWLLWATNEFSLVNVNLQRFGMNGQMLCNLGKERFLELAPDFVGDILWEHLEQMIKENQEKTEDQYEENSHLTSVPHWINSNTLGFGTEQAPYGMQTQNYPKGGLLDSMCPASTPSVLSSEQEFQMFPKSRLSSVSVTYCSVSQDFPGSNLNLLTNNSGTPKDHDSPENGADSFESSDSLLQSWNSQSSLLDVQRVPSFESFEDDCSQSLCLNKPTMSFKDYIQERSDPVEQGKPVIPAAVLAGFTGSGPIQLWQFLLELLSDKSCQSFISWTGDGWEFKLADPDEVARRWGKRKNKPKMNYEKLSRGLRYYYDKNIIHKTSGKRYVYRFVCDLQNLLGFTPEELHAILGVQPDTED
Outline: as §1

[14] = molecular target: T9, SPDEF (Homo sapiens, UniProt O95238 1-335); details: protein: recombinant; tags: N-terminal GST; dsDNA, one strand shown
T9 sequence: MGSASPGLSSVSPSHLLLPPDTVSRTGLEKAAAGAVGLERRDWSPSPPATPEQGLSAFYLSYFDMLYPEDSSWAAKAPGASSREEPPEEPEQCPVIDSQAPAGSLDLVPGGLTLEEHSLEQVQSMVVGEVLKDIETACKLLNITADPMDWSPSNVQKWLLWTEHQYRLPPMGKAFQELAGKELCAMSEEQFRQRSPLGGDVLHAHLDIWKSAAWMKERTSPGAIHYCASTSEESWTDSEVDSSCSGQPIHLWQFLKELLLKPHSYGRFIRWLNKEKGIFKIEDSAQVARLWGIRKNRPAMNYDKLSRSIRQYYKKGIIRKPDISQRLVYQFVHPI
Outline: as §1

[15] = molecular target: T10, ETV7 (Homo sapiens, UniProt Q9Y603 1-341); details: protein: recombinant; tags: N-terminal GST; dsDNA, one strand shown
T10 sequence: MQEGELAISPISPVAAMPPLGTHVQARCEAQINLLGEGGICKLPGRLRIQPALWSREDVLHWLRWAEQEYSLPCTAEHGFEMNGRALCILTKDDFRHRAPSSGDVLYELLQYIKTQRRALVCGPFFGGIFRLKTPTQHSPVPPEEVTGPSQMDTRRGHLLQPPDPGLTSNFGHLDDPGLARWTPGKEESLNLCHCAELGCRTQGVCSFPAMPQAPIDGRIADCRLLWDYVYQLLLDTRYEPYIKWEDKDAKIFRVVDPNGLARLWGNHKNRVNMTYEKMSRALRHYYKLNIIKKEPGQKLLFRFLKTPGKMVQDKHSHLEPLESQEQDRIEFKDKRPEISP
Outline: as §1

[16] = molecular target: T11, ELF5 (Homo sapiens, UniProt Q9UKW6-2 1-255); details: protein: recombinant; tags: N-terminal GST; dsDNA, one strand shown
T11 sequence: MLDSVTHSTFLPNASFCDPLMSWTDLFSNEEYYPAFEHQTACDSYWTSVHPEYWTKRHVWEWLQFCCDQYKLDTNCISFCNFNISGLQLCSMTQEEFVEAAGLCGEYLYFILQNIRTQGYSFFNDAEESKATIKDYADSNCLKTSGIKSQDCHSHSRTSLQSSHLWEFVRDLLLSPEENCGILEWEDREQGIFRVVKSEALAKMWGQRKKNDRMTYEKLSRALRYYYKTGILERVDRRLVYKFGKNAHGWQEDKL
Outline: as §1

[17] = molecular target: T12, ETV3 (Homo sapiens, UniProt P41162-2 1-143); details: protein: recombinant; tags: N-terminal GST; dsDNA, one strand shown
T12 sequence: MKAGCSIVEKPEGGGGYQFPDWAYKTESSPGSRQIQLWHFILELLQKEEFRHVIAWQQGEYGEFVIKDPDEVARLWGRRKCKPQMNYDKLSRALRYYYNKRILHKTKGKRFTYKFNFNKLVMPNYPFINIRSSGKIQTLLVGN
Outline: as §1

[18] = molecular target: ETV6 (Homo sapiens, UniProt P41212 1-452); details: protein: recombinant; tags: N-terminal GST; dsDNA, one strand shown
Sequence of ETV6 (P41212 whole entry): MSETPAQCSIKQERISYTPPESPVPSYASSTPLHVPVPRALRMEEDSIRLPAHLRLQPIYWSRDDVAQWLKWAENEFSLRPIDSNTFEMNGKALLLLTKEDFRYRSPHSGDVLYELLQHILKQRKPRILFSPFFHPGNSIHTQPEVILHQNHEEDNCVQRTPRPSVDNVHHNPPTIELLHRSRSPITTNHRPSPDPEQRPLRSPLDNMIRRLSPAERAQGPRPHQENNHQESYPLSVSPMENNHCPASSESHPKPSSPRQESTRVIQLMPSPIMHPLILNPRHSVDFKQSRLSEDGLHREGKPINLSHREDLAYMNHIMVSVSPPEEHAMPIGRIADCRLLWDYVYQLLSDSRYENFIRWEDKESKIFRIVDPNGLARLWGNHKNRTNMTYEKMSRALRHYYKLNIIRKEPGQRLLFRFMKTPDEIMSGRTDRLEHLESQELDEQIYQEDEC
Outline: as §1

Question: What does the source list for CCTTAC?
Answer: binding signal [1]: 1.21 fold enrichment (6-mer frequency, TF over GST control); binding signal [2]: 1.36 fold enrichment (6-mer frequency, TF over GST control); binding signal [3]: 1.15 fold enrichment (6-mer frequency, TF over GST control); binding signal [4]: 1.22 fold enrichment (6-mer frequency, TF over GST control); binding signal [5]: 1.38 fold enrichment (6-mer frequency, TF over GST control); binding signal [6]: 1.13 fold enrichment (6-mer frequency, TF over GST control); binding signal [7]: 1.33 fold enrichment (6-mer frequency, TF over GST control); binding signal [8]: 1.34 fold enrichment (6-mer frequency, TF over GST control); binding signal [9]: 1.17 fold enrichment (6-mer frequency, TF over GST control); binding signal [10]: 1.21 fold enrichment (6-mer frequency, TF over GST control); binding signal [11]: 1.32 fold enrichment (6-mer frequency, TF over GST control); binding signal [12]: 1.26 fold enrichment (6-mer frequency, TF over GST control); binding signal [13]: 1.3 fold enrichment (6-mer frequency, TF over GST control); binding signal [14]: 1.33 fold enrichment (6-mer frequency, TF over GST control); binding signal [15]: 1.36 fold enrichment (6-mer frequency, TF over GST control); binding signal [16]: 1.69 fold enrichment (6-mer frequency, TF over GST control); binding signal [17]: 1.31 fold enrichment (6-mer frequency, TF over GST control); binding signal [18]: 1.28 fold enrichment (6-mer frequency, TF over GST control)
